Structures can show the parent of a compound that is named as a salt. ± gives the standard deviation of the averaged measurements.
Tested on: E. coli TESEC Mtb Alr
Assay: growth (OD600 after 10 h); higher = more growth (less inhibition)
Details: compound 0.1 mM
Description: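 TESEC Mtb Alr E. coli, or the Alr+ wild-type control, in 384-well plates with Prestwick library compounds at 0.1 mM and 1% DMSO, across arabinose induction levels of 1E3 to 1E7 nM. Growth is read as OD600 after 10 h at 37 °C in triplicate biological replicates.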

[1] = arabinose 1000 nM, raw OD600 reference: median of DMSO wells 0.294, cell-free background 0.041
[2] = arabinose 10000 nM, raw OD600 reference: median of DMSO wells 0.264, cell-free background 0.041
[3] = arabinose 100000 nM, raw OD600 reference: median of DMSO wells 0.201, cell-free background 0.041
[4] = arabinose 1000000 nM, raw OD600 reference: median of DMSO wells 0.193, cell-free background 0.041
[5] = arabinose 10000000 nM, raw OD600 reference: median of DMSO wells 0.146, cell-free background 0.041

Row | Structure (SMILES) | growth [1] | growth [2] | growth [3] | growth [4] | growth [5]
1 | c1ccc2c(c1)Nc1ccccc1S2 [Phenothiazine] | 0.215 ± 0.0099 | 0.265 ± 0.011 | 0.209 ± 0.015 | 0.198 ± 0.013 | 0.201 ± 0.0046
2 | CN(C)C(=O)Oc1cc(OC(=O)N(C)C)cc(C(O)CNC(C)(C)C)c1 (stereo not given) [Bambuterol hydrochloride] | 0.266 ± 0.04 | 0.273 ± 0.0062 | 0.232 ± 0.02 | 0.193 ± 0.006 | 0.141 ± 0.0068
3 | CCC1(c2ccc(N)cc2)CCC(=O)NC1=O (stereo not given) [Glutethimide, para-amino] | 0.279 ± 0.016 | 0.251 ± 0.01 | 0.222 ± 0.029 | 0.178 ± 0.0065 | 0.146 ± 0.0091
4 | NC(=O)OCCCc1ccccc1 [Phenprobamate] | 0.274 ± 0.0083 | 0.258 ± 0.011 | 0.183 ± 0.018 | 0.192 ± 0.012 | 0.138 ± 0.0065
5 | CN1C(=O)CCS(=O)(=O)C1c1ccc(Cl)cc1 (stereo not given) [Chlormezanone] | 0.298 ± 0.018 | 0.256 ± 0.0031 | 0.256 ± 0.012 | 0.188 ± 0.013 | 0.146 ± 0.005
6 | CO[C@]12C[C@@H](COC(=O)c3cncc(Br)c3)CN(C)[C@@H]1Cc1cn(C)c3cccc2c13 [Nicergoline] | 0.184 ± 0.0071 | 0.194 ± 0.0054 | 0.223 ± 0.0047 | 0.102 ± 0.0052 | 0.184 ± 0.0056
7 | CCn1cc(C(=O)O)c(=O)c2cc3c(cc21)OCO3 [Oxolinic acid] | 0.05577 ± 0.00049 | 0.0509 ± 0.00026 | 0.0646 ± 0.0014 | 0.0934 ± 0.0036 | 0.123 ± 0.0027
8 | CN1C[C@H](CNC(=O)OCc2ccccc2)C[C@@H]2c3cccc4c3c(cn4C)C[C@H]21 [Metergoline] | 0.0429 ± 0.0039 | 0.04017 ± 0.00032 | 0.0428 ± 0.00093 | 0.0401 ± 0.00017 | 0.0432 ± 0.0024

— the supplement of paper PMC9262897, “Low-cost anti-mycobacterial drug discovery using engineered E. coli” (Nature Communications, 2022)
